Shown are actives, neighbours in structure and some others; about 21% of the full set was active somewhere.
RORg inh: qHTS for inhibitors of ROR gamma transcriptional activity. Nuclear receptor ROR-gamma (Mus musculus), P51450. Drosophila S2 Gal4-RORgamma UAS-luciferase reporter, 20 h. Potency, µM (top dose mostly 53.6 µM), for inactives: top-dose activity change, negative = inhibition, actives largely listed as inhibitors. 310,000 tested, 5.4% active. AID 2551, 2010; further: potency means the concentration at half of the fitted maximal effect; nearly all actives have a fitted effect of over 60% in size
Target sequence (P51450 whole entry, looked up, the tested form may be a part): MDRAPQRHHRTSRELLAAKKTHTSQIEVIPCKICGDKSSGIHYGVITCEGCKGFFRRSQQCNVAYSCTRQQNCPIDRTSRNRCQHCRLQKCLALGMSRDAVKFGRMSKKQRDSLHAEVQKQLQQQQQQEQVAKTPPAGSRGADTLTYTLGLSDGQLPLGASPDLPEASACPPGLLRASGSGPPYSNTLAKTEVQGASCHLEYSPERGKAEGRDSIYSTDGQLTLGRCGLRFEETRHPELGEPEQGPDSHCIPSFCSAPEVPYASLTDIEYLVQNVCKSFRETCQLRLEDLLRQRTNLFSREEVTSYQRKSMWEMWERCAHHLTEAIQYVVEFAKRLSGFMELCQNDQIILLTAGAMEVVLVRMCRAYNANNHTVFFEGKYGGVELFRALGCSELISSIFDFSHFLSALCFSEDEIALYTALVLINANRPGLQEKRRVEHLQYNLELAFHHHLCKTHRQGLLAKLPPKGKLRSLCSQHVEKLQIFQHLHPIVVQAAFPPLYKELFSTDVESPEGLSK
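Using a luciferase readout, inhibitors were identified by reduced reporter activity in Drosophila cells coexpressing a copper-inducible Gal4–ROR gamma fusion and UAS-driven Photinus luciferase, incubated 20 hr after 700 uM copper sulfate.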
DT40 TDP1 CPT: qHTS for Inhibitors of human tyrosyl-DNA phosphodiesterase 1 (TDP1): qHTS in cells in presence of CPT; chicken DT40 Tdp1-/-;hTDP1 cells + 20 nM CPT, ATP luminescence, 48 h; Potency, µM (series often up to 46.2 µM), for inactives: top-dose activity change, negative = growth inhibition, most hits filed as inhibitors; 420,000 tested, 12% active; further: potency means the concentration at half of the fitted maximal effect; nearly all actives have a fitted effect of over 55% in size
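Chicken DT40 Tdp1-/- cells stably complemented with human TDP1 were seeded at 400 cells/well in medium containing 20 nM camptothecin, exposed to pin-transferred compounds, and grown at 37 °C for at least 48 hr. Viability was read as ATP luminescence.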
IL-1B inflam inh: qHTS for Inhibitors of Inflammasome Signaling: IL-1-beta AlphaLISA Primary Screen. AID 743279, 2014. THP-1 LPS/ATP IL-1B secretion, AlphaLISA, 16 h; hits give low values. 360,000 tested, 4.7% active. activity change, % at 57.5 µM; in the data active means activity change below about -50%; inconclusive means mostly about -30% to -49%
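Secreted IL-1B measured by AlphaLISA bead assay after 16 h compound exposure of THP-1 cells; compounds (final up to 57.5 uM) added 1 h before LPS (250 ng/mL) and ATP (1.25 mM) stimulation; lower signal means less secretion.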
VP16 counter: VP16 counterscreen qHTS for inhibitors of ROR gamma transcriptional activity | Drosophila S2 Gal4-VP16 UAS-luciferase, luminescence, 20 h | Potency, µM (highest dose often 53.6 µM), inactives show at the highest dose activity, negative = inhibition, hits mostly inhibitors | 310,000 tested, 3.5% active | AID 2546, 2010;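 further: Gal4-VP16 expression switched on by copper sulfate through the metallothionein promoter; potency means the concentration at half of the fitted maximal effect; nearly all actives have a fitted effect of over 50% in size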
ELG1 DNA repair: qHTS screen for small molecules that inhibit ELG1-dependent DNA repair in human embryonic kidney (HEK293T) cells expressing luciferase-tagged ELG1. HEK293T ELG1-luciferase reporter, luminescence, 16 h; DNA damage induced by 5-fluorouridine. Potency, µM (series often up to 46.1 µM), for the others: at the highest dose activity change, negative = inhibition, actives largely listed as inhibitors. 330,000 tested, 2.3% active; further: potency means the concentration at half of the fitted maximal effect; nearly all actives have a fitted effect of over 55% in size
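Luminescence from the luciferase reporter, measured 30 min after ONE-Glo reagent at room temperature, was the read-out. Beforehand, 2,000 cells per well were exposed for 16 hr at 37 °C to 5-fluorouridine together with compound or vehicle.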
DT40 TDP1 no CPT: qHTS for Inhibitors of human tyrosyl-DNA phosphodiesterase 1 (TDP1): qHTS in cells in absence of CPT. AID 686978, 2013. 420,000 tested, 15% active. DT40 Tdp1-/- hTDP1 cells, no CPT, ATP luminescence, 48 h. Potency, µM (doses to about 46.2 µM), for inactives: at the highest dose activity change, negative = growth inhibition, actives largely listed as inhibitors; further: potency means the concentration at half of the fitted maximal effect; nearly all actives have a fitted effect of over 55% in size
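Chicken DT40 Tdp1-/- cells stably complemented with human TDP1 were seeded at 400 cells/well with DMSO in place of 20 nM camptothecin. After compound pinning, cells grew at least 48 hr at 37 °C; viability read by CellTiter-Glo luminescence.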
* = called active by the depositor; ? = inconclusive; . = no result given. Unless noted, the call rests on the fitted dose curve; in most records, active means well fitted curve in the direction sought with a large enough effect; inconclusive means small, poorly fitted or top-dose-only effect, or another doubt; inactive means no such curve, though single readings can be large; an effect the other way counts as inactive or inconclusive. On the % scale 0 is the no-effect control and ±100 the full control effect.

SMILES	RORg inh	DT40 TDP1 CPT	IL-1B inflam inh	VP16 counter	ELG1 DNA repair	DT40 TDP1 no CPT
CC(NC(=O)COC(=O)c1ccc2c(=O)n3c(nc2c1)CCCCC3)c1ccc(F)cc1 (stereo not drawn)	.	-19%	-9	.	.	-7%
Cc1ccc(Cl)cc1N1CCN(C(=O)CCS(=O)(=O)c2ccc3c(c2)oc(=O)n3C)CC1	.	?	.	.	.	16µM*
CCOC(=O)C1CCN(S(=O)(=O)c2ccc3c(c2)CCCN3C(C)=O)CC1	40%	-6%	73	-9%	-5%	-18%
COc1cccc(CCC(=O)Nc2cccc(S(=O)(=O)N3CCCC3)c2)c1OC	.	?	-7	.	?	?
Cn1c(=O)n(C)c2cc([N+](=O)[O-])c(N3CCN(C(=O)c4ccc(F)cc4)CC3)cc21	20%	18µM*	30	-3%	?	?
O=C(Nc1cc([N+](=O)[O-])c2[nH]c(=O)c3ccccc3c2c1)C(F)(F)F	.	0.29µM*	-5	.	.	1.8µM*
CCCC(=O)N1CCC1(C)C(=O)NS(=O)(=O)c1ccccc1 (stereo not drawn)	.	-24%	15	.	.	-5%
Cc1cccc(Cn2c(SCc3ccc(C(=O)NCc4ccccc4F)cc3)nc3cccnc32)c1	.	?	.	.	.	21µM*
N/C(=N\OC(=O)c1ccc(Cl)c([N+](=O)[O-])c1)c1ccccn1	0%	-5%	-107*	7%	?	-20%
CCOCCCNc1ncnc2c1[nH]c1ccccc12	15%	10µM*	0	?	15µM*	16µM*
Cc1ccc(Nc2nc3ccccc3s2)cc1	?	?	5	?	?	?
COc1ccc(CNC(=O)C(c2cccs2)N(Cc2ccco2)C(=O)Cc2cccs2)cc1 (stereo not drawn)	?	?	?	-30%	15µM*	23µM*
Cc1c(C(=O)N2CCC(C)CC2)c(S(=O)(=O)NCc2ccc(Cl)cc2)c(C)n1C	.	?	.	.	.	-27%
Cc1ccccc1NC(=S)N(Cc1cccs1)C1CCCCC1	13µM*	-29%	-3	4%	-1%	9.2µM*
CC1CCC(NC(=O)c2ccc(NC(=O)CC3SC(N4CCCC4)=NC3=O)cc2)CC1 (stereo not drawn)	.	?	78	.	?	?
O=C(O)c1ccc([N+](=O)[O-])c2c1C(=O)c1ccccc1C2=O	.	-5%	6	.	.	-22%
CCCc1nnc(SCC(=O)Nc2cccc(Cl)c2Cl)o1	-20%	1%	-4	-7%	18%	2%
Cc1cc(C)c2c(=N)c3ccccc3n(CCCCCCCCn3c4ccccc4c(=N)c4c(C)cc(C)nc43)c2n1	.	10µM*	-52*	.	.	?
Cc1cccc(NS(=O)(=O)c2cccc(C(=O)N3CCCCCC3)c2)c1	.	?	8	.	-9%	?
Cc1ccc(CN2C3=NCCCN3c3ccccc32)cc1	-5%	15µM*	-4	4%	-20%	?
Nc1cc(=O)nc(SCC(=O)N2CCN(c3ccccc3)CC2)n1-c1ccc(F)cc1	15%	-7%	0	-4%	1%	18%
C/C(NCc1cccnc1)=C(\C#N)C(=O)NCc1ccccc1	2%	18%	17	1%	2%	-7%
CSc1cc2c(cc1C(F)(F)F)N(C(=O)Nc1cccnc1)CC2	22%	-4%	.	3%	.	-4%
CNC(=O)c1c(NC(=O)c2nc(SCc3ccc(C)cc3)ncc2Cl)sc2c1CCCC2	.	1%	.	.	.	-15%
CC(OC(=O)/C=C/c1ccco1)C(=O)NC1CCCCC1 (stereo not drawn)	.	-19%	9	.	.	?
SMILES	RORg inh	DT40 TDP1 CPT	IL-1B inflam inh	VP16 counter	ELG1 DNA repair	DT40 TDP1 no CPT
CCOc1cc(C(=O)Nc2ccc(-c3cn4cccnc4n3)cc2)cc(OCC)c1OCC	.	12µM*	.	.	.	9.2µM*
COc1ccc(Cl)cc1C(=O)NNC(=S)NC1CCCCC1	0.25µM*	-9%	33	?	0%	?
COc1c(Cl)cccc1-c1cn2ccccc2n1	11µM*	-6%	15	?	?	?
CN(C)CCNc1ncnc2c1sc1nc(N3CCCC3)c3c(c12)CC(C)(C)OC3	-10%	?	-82*	-4%	?	26µM*
O=C(Nc1ccccc1)c1c(F)c(F)c(F)c(F)c1F	-29%	-3%	-4	18%	-17%	-7%
O=C(NC(=S)Nc1ccc(CN2CCOCC2)cc1)c1ccc(-c2ccc(Cl)cc2)o1	-41%	?	0	8%	?	?
COc1ccc(C2C=CC(=O)CC2)c(OC)c1 (stereo not drawn)	.	?	-76*	.	.	?
C[C@H](NC(=O)OC(C)(C)C)c1nnc(SCC(=O)Nc2cccc(Cl)c2)o1	6%	-25%	-1	-9%	?	17%
Cc1[nH]c2ccccc2c1/C=C/c1nc2ccccc2c(=O)n1CCO	?	6.5µM*	-84*	-12%	1.8µM*	4.6µM*
COc1ccc(CCNC(=O)C(=O)NCC(c2ccc3c(c2)OCO3)N2CCOCC2)cc1OC (stereo not drawn)	.	-8%	.	.	.	-24%
CC1CC(C)CN(C(=O)c2cc3cc(Br)cc(Br)c3o2)C1 (stereo not drawn)	15%	-2%	-70*	0%	?	?
NNc1ccc(Cc2ccc(Cl)cc2Cl)nn1	3.5µM*	2%	78	?	?	?
COc1cc(-c2nnc(SCC(=O)N3CCCc4ccccc43)o2)cc(OC)c1OC	.	?	.	.	.	23µM*
O=C(c1ccc([N+](=O)[O-])o1)N1CCCCCC1	.	?	-1	.	5%	-13%
Cc1cc2oc(=O)cc(CN3CCCCC3C)c2cc1C(C)C (stereo not drawn)	-1%	?	35	5%	-1%	?
Cc1ccc(F)cc1C(=O)N1CCCC(C)(C(=O)NS(=O)(=O)C2CC2)C1 (stereo not drawn)	.	?	17	.	.	2.6µM*
Cc1cc(C(=O)CN2C(=O)NC3(CCCc4sccc43)C2=O)c(C)n1-c1ccccc1 (stereo not drawn)	?	?	?	-1%	?	-25%

From PubChem BioAssay
